Results filed as inconclusive are left out. Activity calls are given as the source filed them. Unless noted, calls follow the shape of the dose curve; as a rule, active = well fitted curve in the direction sought with a large enough effect in the repeat runs; inconclusive = weak or mixed curves; inactive = no such curve, though single readings can be large; an effect the other way counts as inactive or inconclusive.
Assays:
[1] = A CellTox Green Cytotoxicity Assay to monitor cytotoxicity in HepG2 cells - 0 hour (AID 1224882); also: nearly all actives have a fitted effect of over 35% in size; also: potency is read from the fitted curve at half-maximal effect
Procedure, shortened: (§1)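 Read-out is fluorescence of a cyanine dye excluded from live cells that stains DNA of dead HepG2 cells, with signal proportional to cytotoxicity. Plates were read at 0, 8, 16, 24, 32 and 40 h after compound addition.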

[2] = A CellTox Green Cytotoxicity Assay to monitor cytotoxicity in HepG2 cells - 32 hour (AID 1224883); also: nearly all actives have a fitted effect of over 50% in size; also: potency is read from the fitted curve at half-maximal effect
Procedure, shortened: as §1

[3] = A CellTox Green Cytotoxicity Assay to monitor cytotoxicity in HEK293 cells - 8 hour (AID 1224884); also: nearly all actives have a fitted effect of over 35% in size; also: potency is read from the fitted curve at half-maximal effect
Procedure, shortened: (§2)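 Nonlytic real-time cytotoxicity: HEK293 + CellTox Green reagent plated, 5 h preincubation, pintool compound addition (23 nL in DMSO), 37 C for 40 h, fluorescence measured at successive time points.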

[4] = A CellTox Green Cytotoxicity Assay to monitor cytotoxicity in HEK293 cells - 16 hour (AID 1224888); also: nearly all actives have a fitted effect of over 35% in size; also: potency is read from the fitted curve at half-maximal effect
Procedure, shortened: as §2

[5] = qHTS RealTime-Glo MT Cell Viability Assay in HepG2 cells - 0 hour (AID 1224889); also: nearly all actives have a fitted effect of over 50% in size; also: potency is read from the fitted curve at half-maximal effect
Procedure, shortened: (§3)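 HepG2 cells (600/well) were dispensed with RealTime-Glo reagents, incubated 5 h at 37 °C, then treated with compounds in DMSO for up to 40 h. Nonlytic NanoLuc luminescence reflecting viable cells was read at each stated time point.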

[6] = A CellTox Green Cytotoxicity Assay to monitor cytotoxicity in HepG2 cells - 8 hour (AID 1224890); also: nearly all actives have a fitted effect of over 45% in size; also: potency is read from the fitted curve at half-maximal effect
Procedure, shortened: as §1

[7] = qHTS assay to identify small molecule antagonists of the estrogen receptor alpha (ER-alpha) signaling pathway using the BG1 cell line in the presence of 0.1 nM 17-beta-estradiol - cell viability counter screen (AID 1259241); also: nearly all actives have a fitted effect of over 40% in size; also: potency is read from the fitted curve at half-maximal effect
Procedure, shortened: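 Estradiol-stimulated (0.1 nM) VM7Luc4E2 cells exposed to compounds 22 hr; viability measured by fluorescence of cleaved CellTiter-Fluor substrate after 30 min.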

[8] = qHTS assay to identify small molecule antagonists of the androgen receptor (AR) signaling pathway using the MDA cell line in the presence of 0.5 nM R1881 - cell viability counter screen (AID 1259242); also: nearly all actives have a fitted effect of over 45% in size; also: potency is read from the fitted curve at half-maximal effect
Procedure, shortened: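 Counter screen for cytotoxicity run in the same wells as the AR antagonist reporter screen: MDA-kb2 cells were treated 16 hr with test compounds and 0.5 nM R1881, then live-cell protease activity was measured by fluorescence.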

[9] = target: Estrogen receptor (Homo sapiens) (UniProt P03372); assay: qHTS assay to identify small molecule antagonists of the estrogen receptor alpha (ER-alpha) signaling pathway using the BG1 cell line in the presence of 0.1 nM 17-beta-estradiol (AID 1259244); also: nearly all actives have a fitted effect of over 50% in size; also: potency is read from the fitted curve at half-maximal effect
Sequence of Estrogen receptor (Homo sapiens) (P03372 whole entry, looked up): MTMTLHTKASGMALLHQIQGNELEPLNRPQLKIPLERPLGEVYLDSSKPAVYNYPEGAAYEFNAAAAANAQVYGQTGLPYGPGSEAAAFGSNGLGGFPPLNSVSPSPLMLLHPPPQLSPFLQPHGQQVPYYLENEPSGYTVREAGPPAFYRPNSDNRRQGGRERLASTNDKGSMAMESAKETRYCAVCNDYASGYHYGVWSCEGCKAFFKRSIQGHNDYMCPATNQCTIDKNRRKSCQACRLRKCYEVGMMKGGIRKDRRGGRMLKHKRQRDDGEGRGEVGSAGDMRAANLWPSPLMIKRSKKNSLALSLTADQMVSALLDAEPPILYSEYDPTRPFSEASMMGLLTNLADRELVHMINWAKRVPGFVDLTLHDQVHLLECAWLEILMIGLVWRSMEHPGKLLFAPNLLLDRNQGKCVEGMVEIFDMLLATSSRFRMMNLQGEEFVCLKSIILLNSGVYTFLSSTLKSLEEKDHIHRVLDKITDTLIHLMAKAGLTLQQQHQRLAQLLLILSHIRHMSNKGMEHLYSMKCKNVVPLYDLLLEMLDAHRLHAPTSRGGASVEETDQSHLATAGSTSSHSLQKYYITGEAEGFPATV
Procedure, shortened: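 Cells: VM7Luc4E2, endogenous ER-alpha, 4x ERE-luc stable. Pre-culture 5 d, phenol red-free, charcoal-stripped FBS. Plated 24 h, compound + E2 0.1 nM final, 22 h 37C/5% CO2. Readout ONE-Glo luminescence.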

[10] = qHTS assay to identify small molecule HDAC inhibitors (AID 1259364); also: nearly all actives have a fitted effect of over 45% in size; also: potency is read from the fitted curve at half-maximal effect
Procedure, shortened: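 Luminescence from a cell-permeant luminogenic class I/II HDAC substrate reports endogenous deacetylase activity in intact HCT-116 cells treated with compounds for 2 h.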

[11] = qHTS assay to identify small molecule HDAC inhibitors - cell viability counter screen (AID 1259365); also: series mostly up to about 92 µM; nearly all actives have a fitted effect of over 50% in size
Procedure, shortened: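 After overnight seeding at 1,500 cells per well, wild-type HCT-116 cultures took up compounds in DMSO for 2hr at 37 C. Viable cell content came from luminescence with CellTiter-Glo.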

[12] = qHTS assay to identify small molecule antagonists of the sonic hedgehog signaling (Shh) pathway - cell viability counter screen (AID 1259367); also: nearly all actives have a fitted effect of over 55% in size; also: potency is read from the fitted curve at half-maximal effect
Procedure, shortened: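 Seed 3T3 Gli1-Luc cells at 2,000 per well; incubate 4 hr; add compound in DMSO, then conditioned medium; incubate at 37C with 5% CO2; add CellTiter-Fluor after 23 hr; read fluorescence 1 hr later.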

[13] = qHTS assay to identify small molecule agonists of the sonic hedgehog signaling (Shh) pathway (AID 1259368; calls by dose curve; also: nearly all actives have a fitted effect of over 15% in size; also: potency is read from the fitted curve at half-maximal effect)
Procedure, shortened: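 3T3Gli1-Luc (NIH/3T3 clone, stable Gli1-Luc); 4 hr pre-incubation, then cpd in DMSO 24 hr, 37 C/5% CO2; luciferase reagent 30 min RT; luminescence.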

[14] = qHTS assay to identify small molecule antagonists of the sonic hedgehog signaling (Shh) pathway (AID 1259369; calls by dose curve; also: nearly all actives have a fitted effect of over 45% in size; also: potency is read from the fitted curve at half-maximal effect)
Procedure, shortened: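 3T3Gli1-Luc, conditioned-medium-stimulated, 24hr cpd, 37C/5% CO2; Gli1-driven firefly Luc luminescence after 30min RT with luciferase reagent. Cells plated 4hr before cpd.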

[15] = qHTS RealTime-Glo MT Cell Viability Assay in HepG2 cells - 16 hour (AID 1224885); also: nearly all actives have a fitted effect of over 50% in size; also: potency is read from the fitted curve at half-maximal effect
Procedure, shortened: as §3

[16] = qHTS RealTime-Glo MT Cell Viability Assay in HEK293 cells - 24 hour (AID 1224886); also: nearly all actives have a fitted effect of over 50% in size; also: potency is read from the fitted curve at half-maximal effect
Procedure, shortened: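 HEK293 cells seeded with NanoLuc/prosubstrate reagent, rested 5 h at 37 C, then dosed and kept at 37 C up to 40 h. Nonlytic real-time luminescence from viable cells read at 0, 8, 16, 24, 32 and 40 h.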

[17] = qHTS RealTime-Glo MT Cell Viability Assay in HEK293 cells - 8 hour (AID 1224887); also: nearly all actives have a fitted effect of over 50% in size; also: potency is read from the fitted curve at half-maximal effect
Procedure, shortened: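 Cells were seeded together with NanoLuc luciferase and a prosubstrate that viable cells reduce to a luciferase substrate. After a 5 h incubation at 37 C/5% CO2, compounds were added and luminescence was measured repeatedly during 40 h of treatment.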

[18] = target: Androgen receptor (Homo sapiens) (UniProt P10275); assay: qHTS assay to identify small molecule antagonists of the androgen receptor (AR) signaling pathway using the MDA cell line in the presence of 0.5 nM R1881 (AID 1259243); also: nearly all actives have a fitted effect of over 50% in size; also: potency is read from the fitted curve at half-maximal effect
Sequence of Androgen receptor (Homo sapiens) (P10275 whole entry, looked up): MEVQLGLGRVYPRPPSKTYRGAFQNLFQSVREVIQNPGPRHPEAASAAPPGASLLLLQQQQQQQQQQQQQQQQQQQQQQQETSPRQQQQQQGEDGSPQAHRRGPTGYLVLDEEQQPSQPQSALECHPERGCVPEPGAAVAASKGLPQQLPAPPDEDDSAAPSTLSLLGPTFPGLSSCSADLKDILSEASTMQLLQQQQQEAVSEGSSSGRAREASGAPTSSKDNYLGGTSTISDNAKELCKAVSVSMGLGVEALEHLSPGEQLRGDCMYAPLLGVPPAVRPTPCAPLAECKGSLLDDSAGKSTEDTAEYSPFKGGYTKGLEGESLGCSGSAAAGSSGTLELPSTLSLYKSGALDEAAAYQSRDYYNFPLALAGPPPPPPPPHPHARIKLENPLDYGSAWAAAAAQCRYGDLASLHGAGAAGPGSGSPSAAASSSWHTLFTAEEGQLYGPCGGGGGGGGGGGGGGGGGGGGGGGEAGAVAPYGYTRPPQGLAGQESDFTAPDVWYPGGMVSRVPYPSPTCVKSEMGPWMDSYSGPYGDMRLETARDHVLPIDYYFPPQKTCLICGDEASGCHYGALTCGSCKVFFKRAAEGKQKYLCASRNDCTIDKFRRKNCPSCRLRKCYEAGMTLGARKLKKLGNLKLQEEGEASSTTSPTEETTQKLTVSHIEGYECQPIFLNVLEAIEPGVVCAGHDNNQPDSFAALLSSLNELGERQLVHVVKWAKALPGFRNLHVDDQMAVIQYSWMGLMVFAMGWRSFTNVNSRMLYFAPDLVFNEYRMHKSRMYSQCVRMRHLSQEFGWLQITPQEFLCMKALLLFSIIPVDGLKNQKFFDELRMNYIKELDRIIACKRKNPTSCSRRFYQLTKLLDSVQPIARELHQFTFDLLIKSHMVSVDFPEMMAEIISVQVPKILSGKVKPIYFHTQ
Procedure, shortened: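 Luciferase luminescence is the read-out: compounds are tested for suppressing 0.5 nM R1881-driven MMTV reporter activity in MDA-kb2 cells after 16 hr at 37C.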

[19] = qHTS assay to identify small molecule agonists of the sonic hedgehog signaling (Shh) pathway - cell viability counter screen (AID 1259366); also: nearly all actives have a fitted effect of over 50% in size; also: potency is read from the fitted curve at half-maximal effect
Procedure, shortened: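 Same-well cytotoxicity read. Gli1-Luc reporter 3T3 cells; compounds 24hr, 37C/5% CO2; CellTiter-Fluor fluorescence.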

[20] = qHTS assay to identify small molecule phospholipidosis (PLD) inducers (AID 1259344; active = well fitted curve in the direction sought with a large enough effect; an effect the other way counts as inactive or inconclusive; also: potency is read from the fitted curve at half-maximal effect)
Procedure, shortened: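 Quantitative HTS in HepG2: compound plus LipidTOX Red dye for 24 h, paraformaldehyde fixation with Hoechst 33342, widefield high-content imaging; amiodarone as positive and DMSO as negative control.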

Measured: Potency

COc1ccc(OC)c(C=O)c1
not listed: [15] | [16] | [17] | [18] | [19] | [20]
inactive: all other assays above

CC(C)(c1ccc(O)c(-c2ccccc2)c1)c1ccc(O)c(-c2ccccc2)c1
inactive: [1] | [5] | [10] | [13]
active: [2] 49 µM | [15] 49 µM | [16] 21.9 µM | [17] 21.9 µM | [18] 30.6 µM | [9] 48.6 µM | [19] 15.4 µM

O=C1c2ccccc2C(=O)C1C(=O)C(c1ccccc1)c1ccc(Cl)cc1 (centres undefined)
inactive: [1] | [15] | [16] | [17] | [8] | [10] | [19] | [12] | [13]
active: [2] 54.9 µM | [18] 21.7 µM | [9] 27.3 µM | [14] 54.5 µM

O=c1ssc(Cl)c1Cl
active: [2] 19.5 µM | [15] 21.9 µM | [16] 15.5 µM | [17] 17.4 µM | [4] 38.9 µM | [5] 43.6 µM | [6] 24.5 µM | [8] 54.5 µM | [19] 30.6 µM
inactive: [1] | [7] | [9] | [11] | [13]

Cc1c(Cl)c(=O)oc2cc(OP(=O)(OCCCl)OCCCl)ccc12
not listed: [14] | [15] | [16] | [17] | [18] | [19]
inactive: all other assays above

O=C1NCN(c2ccccc2)C12CCN(CC1COc3ccccc3O1)CC2 (centres undefined)
inactive: [1] | [2] | [3] | [4] | [5] | [6] | [8] | [10] | [11] | [13] | [14]

CN(C)c1ccc(N=Nc2ccccc2)cc1
active: [7] 54.5 µM | [10] 4.33 µM | [19] 27.3 µM | [13] 1.72 µM
inactive: [1] | [2] | [15] | [5] | [11] | [14]

CCOC(=O)c1ccccc1S(=O)(=O)NC(=O)Nc1nc(Cl)cc(OC)n1
not listed: [3] | [4] | [15] | [16] | [17] | [20]
inactive: all other assays above

N#CCCC(Br)(C#N)CBr (centres undefined)
inactive: [1] | [5] | [7] | [8] | [9] | [10] | [11] | [13]
active: [2] 30.9 µM | [15] 38.9 µM | [16] 24.5 µM | [17] 49 µM | [4] 54.9 µM | [6] 54.9 µM | [19] 27.3 µM | [12] 27.3 µM | [14] 21.7 µM

OC(c1ccc(Cl)cc1)(c1ccc(Cl)cc1)C(Cl)(Cl)Cl
active: [17] 49 µM
not listed: [11] | [15] | [16] | [18] | [19] | [20]
inactive: all other assays above

Cn1cc(C2=C(c3cn(C4CCN(Cc5ccccn5)CC4)c4ccccc34)C(=O)NC2=O)c2ccccc21
active: [20] 1.78 µM
not listed: [6] | [9] | [14] | [15] | [17] | [18]
inactive: all other assays above

CC(Cc1ccc(C(C)(C)C)cc1)CN1C[C@@H](C)O[C@@H](C)C1 (some centres undefined)
active: [2] 49 µM
inactive: [1] | [15] | [5] | [7] | [8] | [10] | [11] | [12] | [13]

c1ccc(Nc2ccc3ccccc3c2)cc1
active: [2] 48.7 µM
not listed: [10] | [12] | [14] | [15] | [16] | [17] | [18] | [20]
inactive: all other assays above

CC1(C)[C@H](C(=O)O[C@H](C#N)c2cccc(Oc3ccccc3)c2)[C@@H]1/C=C(\Cl)C(F)(F)F
not listed: [9] | [15] | [16] | [17] | [18] | [19] | [20]
inactive: all other assays above

CC(C)Oc1cccc(NC(=O)c2ccccc2C(F)(F)F)c1
active: [1] 49 µM | [2] 43.6 µM | [3] 43.6 µM | [4] 49 µM | [6] 49 µM | [14] 2.17 µM
inactive: [5] | [7] | [8] | [20] | [10] | [11] | [13]
